Screening data deposited in PubChem by National Center for Advancing Translational Sciences (NCATS).
The full list was thinned out, with hits kept by preference.
Cycloheximide cs: counter-screen hit for Shiga toxin inhibitors, cycloheximide; 300,000 compounds, 12% hits; AID 2314; cell reporter, cycloheximide protein synthesis inhibition counterscreen; max response, %; in the data active means max response mostly above about 13%, no sharp cut-off; inactive means mostly below about 14%; further: read at 38.3 µM for the half of the compounds with a filed dose
Shiga toxin inh: blocks Shiga toxin action in Vero cells; Vero cells, Shiga toxin protein synthesis inhibition reporter; inhibition, % at 38.7 µM; 290,000 compounds, 9.2% hits; AID 2315; in the data active means inhibition mostly above about 28%, no sharp cut-off; inactive means mostly below about 43%
SARS PLpro yeast-1: SARS-CoV PLP inhibition in yeast | S. cerevisiae expressing SARS-CoV PLpro, growth rescue | Potency, µM (highest dose often 32.9 µM), actives largely listed as activators | 330,000 compounds, 0.19% hits; calls by dose curve; further: nearly all actives have a fitted effect of over 55% in size
AmpC no deterg: inhibitors of E. coli AmpC beta-lactamase without detergent | P00811 | AmpC nitrocefin hydrolysis, absorbance 480 nm, 0.0001% Triton | Potency, µM (titrated, usually from 57.1 µM), usual class: inhibitors | 330,000 compounds, 0.52% hits | AID 485341; further: nearly all actives have a fitted effect of over 20% in size
Target sequence (P00811 whole entry, looked up): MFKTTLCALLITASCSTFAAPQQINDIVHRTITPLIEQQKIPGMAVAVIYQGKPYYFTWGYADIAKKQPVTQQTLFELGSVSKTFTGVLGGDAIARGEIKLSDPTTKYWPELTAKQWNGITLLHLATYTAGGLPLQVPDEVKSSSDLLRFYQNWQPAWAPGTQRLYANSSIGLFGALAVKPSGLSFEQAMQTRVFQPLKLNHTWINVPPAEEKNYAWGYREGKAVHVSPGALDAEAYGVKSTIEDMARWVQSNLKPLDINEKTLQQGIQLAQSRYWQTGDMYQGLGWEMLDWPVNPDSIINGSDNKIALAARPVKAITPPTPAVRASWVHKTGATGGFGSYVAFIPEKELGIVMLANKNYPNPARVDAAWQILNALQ
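AmpC (5.3 nM in the dispensed reagent) in 20 mM phosphate pH 7.0 with 0.01% (detergent screen) or 0.0001% Triton X-100 was preincubated with compounds for 15 min at room temperature. Nitrocefin was then added from an 800 uM solution, and hydrolysis was followed at 480 nm.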
AMA1-RON2 inh: inhibitors of Plasmodium falciparum AMA1-RON2 interaction; AlphaScreen AMA1-biotinylated RON2 peptide binding; Potency, µM (highest dose often 58.2 µM), usual class: inhibitors; 360,000 compounds, 0.2% hits; AID 720542; further: nearly all actives have a fitted effect of over 45% in size
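AMA1 (3D7) with his tag at 25 nM final met compounds first, then biotinylated RON2 peptide at 25 nM; detection used donor plus acceptor beads, 10 µg/mL apiece, read by AlphaScreen after 30 min at room temperature.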
AmpC inh detg: AmpC beta-lactamase inhibition with detergent present; AmpC hydrolysis of nitrocefin, absorbance 480 nm, 0.01% Triton; P00811; Potency, µM (doses to about 114 µM), usual class: inhibitors; AID 485294; 370,000 compounds, 0.041% hits; further: nearly all actives have a fitted effect of over 25% in size
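AmpC (5.3 nM in the dispensed reagent) in 20 mM phosphate pH 7.0 with 0.01% (detergent screen) or 0.0001% Triton X-100 was preincubated with compounds for 15 min at room temperature. Nitrocefin was then added from an 800 uM solution, and hydrolysis was followed at 480 nm.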
SARS PLpro yeast-2: Inhibits SARS-CoV PLP in yeast, hit validation | shares compounds with SARS PLpro yeast-1 | yeast expressing SARS-CoV PLpro, growth phenotype rescue | calls only | 1,000 compounds, 19% hits | AID 652038; call rule not given here
A number is an active result; n = inactive; u = inconclusive; x = no result shown; + = active, no number; [ ] = remark or other dose. Unless noted, the call rests on the fitted dose curve; in most records, active means well fitted curve in the direction sought with a large enough effect; inconclusive means small, poorly fitted or top-dose-only effect, or another doubt; inactive means no such curve, though single readings can be large; an effect the other way counts as inactive or inconclusive.

SMILES	Cycloheximide cs	Shiga toxin inh	SARS PLpro yeast-1	AmpC no deterg	AMA1-RON2 inh	AmpC inh detg	SARS PLpro yeast-2
CCCCCCO	x	x	11µM	n	n	n	n
Cc1ccccc1NC(=O)/C(=C\c1cccs1)NC(=O)c1ccco1	n	n	u	n	n	n	n
C=CCN(CC=C)C(=S)NC(=O)/C=C/c1ccccc1	n	n	2.8µM	n	n	u	n
COc1cc(NS(=O)(=O)c2ccc(NC(=O)COc3ccc(C)cc3)cc2)nc(OC)n1	n	n	11µM	n	n	u	n
CC(C)C(=O)N(Nc1nc2ccccc2s1)C(=O)C(C)C	n	n	n	n	n	n	x
O=C(Nc1ccc(F)cc1)c1ccccc1	44	103	u	n	n	n	n
CC[C@H](C)[C@@H](COC=O)NC(=O)[C@H]1O[C@@H](n2ccc(N)nc2=O)[C@H](O)[C@@H]1O	x	x	x	x	n	x	x
O=C(CSc1nnc(-c2ccccc2O)n1Cc1ccccc1)NNC(=O)c1ccccc1O	n	n	6.3µM	n	n	n	+
C/C(=N\NC(=O)CNC(=O)c1ccco1)c1ccc(Br)cc1	n	n	n	n	n	n	x
O=C(CSc1nnc(-c2ccccc2)n1Cc1ccccc1)NNC(=O)c1ccccc1O	n	n	5µM	n	n	n	n
CCn1c2ccccc2c2cc(C3C(C#N)=C(N)Oc4n[nH]c(COC)c43)ccc21 (stereo not given)	n	n	n	n	n	n	x
O=C(N=C1SCC(=O)N1c1ccccc1)c1ccco1	31	n	u	n	n	n	n
COCCNC(=O)COc1cccc2c1OC(C)(C)C2	n	n	n	n	n	n	x
Cc1cc(Cl)ccc1OCC(=O)N/N=C1\CC2C=CCC12 (stereo not given)	n	n	u	n	n	u	n
O=C(Cn1[nH]c(=O)c2ccccc2c1=O)N1CC=C(c2ccccc2)CC1	n	n	n	n	n	u	x
CCc1noc(C)c1C(=O)N1CCCC(CCC(=O)NCc2ccc(F)c(F)c2)C1 (stereo not given)	n	n	n	n	n	n	x
CC1CN(C(=O)Cn2c(C(F)(F)F)nc3ccccc32)CC(C)O1 (stereo not given)	n	n	u	n	n	n	n
O=C(CN1CCN(c2ccccc2F)CC1)c1ccc2cc[nH]c2c1	n	n	n	n	n	u	x
COc1ccc2cc(CN(CC3CCCO3)C(=O)Nc3ccccc3)c(=O)[nH]c2c1 (stereo not given)	n	n	n	n	n	n	x
CN(CC(=O)Nc1ccc(Cl)c(C(F)(F)F)c1)C(=O)/C=C/c1cccs1	x	x	u	n	n	n	n
Cc1ccc(NC(=O)CSc2nnc(-c3cccnc3)o2)c(C)c1	x	x	n	n	n	n	x
COc1cc(OC)cc(-c2nc3ccccc3c(=O)n2OC(=O)c2ccccc2C)c1	n	n	u	n	n	n	+
COc1ccc(OC)c(C2/C(=C(/O)c3ccc(C)cc3)C(=O)C(=O)N2Cc2ccco2)c1 (stereo not given)	n	n	10µM	n	n	n	n
O=C(CP(=O)(c1ccccc1)c1ccccc1)N/N=C/c1cc(Br)cc(Br)c1O	n	n	2.5µM	n	n	n	+
COc1cc(/C=N/NC(=O)c2cnccn2)ccc1O	n	n	3.5µM	n	n	u	n
SMILES	Cycloheximide cs	Shiga toxin inh	SARS PLpro yeast-1	AmpC no deterg	AMA1-RON2 inh	AmpC inh detg	SARS PLpro yeast-2
CCC(=O)Nc1ccc(/C=C(\C(C)=O)C(=O)c2ccccc2)cc1	n	n	n	n	n	n	x
COc1cccc(-c2c(NC(=O)c3ccco3)oc3ccccc3c2=O)c1	n	n	u	n	n	n	n
Cc1ccc(OCCN2CCC2(C)C(=O)NCc2cccc3ccccc23)cc1 (stereo not given)	x	x	x	x	n	x	x
C=CCn1c(SCC(=O)Nc2cc(C)ccc2OC)nnc1-c1ccco1	n	n	u	n	n	u	n
Cc1ccc2c(CSc3nnc4ccccn34)cc(=O)oc2c1C	n	60	3.5µM	n	n	n	n
O=C(NNC(=S)Nc1ccccc1Cl)c1ccccc1Cl	n	n	n	n	n	n	x
Cn1c(SCC(=O)NCc2cccs2)nnc1-c1cccs1	n	n	x	x	n	n	x
CCc1ccc(Oc2cc(C)nc(N)n2)cc1	26	65	16µM	n	n	n	n
CC(=O)c1cccc(NC(=O)CSc2ccc(-c3ccccn3)nn2)c1	n	n	u	n	u	n	+
CNC(=S)N/N=C/C1=CCC2CC1C2(C)C (stereo not given)	n	n	13µM	n	n	n	+
COc1ccccc1CCNC(=O)/C(=C/c1cccnc1)NC(=O)c1ccccc1	n	n	n	n	n	n	x
CCOc1cccc2cc(C(=O)NCc3ccccc3)c(=N)oc12	n	n	n	n	n	n	x
Cc1noc(C)c1C(=O)OCC(=O)N1CCc2ccccc21	x	x	n	n	n[11.6 µM]	x	x
Cc1ccccc1-c1nnc(SCC(=O)N2CCCCC2)o1	x	x	x	x	x	n	x
O=C(Nc1ccccc1Cl)c1cccc(COc2cc(Cl)ccc2Cl)c1	42	51	u	n	n	n	n
CN(C(=O)c1ccc(NC(=O)Cc2cccc(NC(=O)C3CCN(C(=O)C4CCCC4)CC3)c2)cc1)C1CCCC1	x	x	n	n	n	n	x
O=C(Nc1ccc(OCc2cc(=O)n3c4c(sc3n2)CCCC4)cc1)c1ccc(F)cc1	x	x	x	x	x	n	x
CCNC(=S)NNC(=O)C1CCCCC1	n	n	4µM	n	n	n	n
CC(C)NC(=O)c1onc(CSc2ccc(F)c(F)c2)c1C(=O)O	n	n	n	n	n	n	x
Cc1ccccc1NC(=O)Cc1nc(COC(=O)c2cccc(C)c2O)cs1	n	n	n	n	n	n	x
CC(=O)OCC1OC(n2ncc(=O)n(Cc3ccccc3)c2=O)C(OC(C)=O)C1OC(C)=O (stereo not given)	n	n	n	n	n	n	x
O=C(CSCc1ccc(F)cc1)NCc1ccc2c(c1)OCO2	n	n	n	n	n	n	x
O=C1NC(=O)C(c2cn(-c3ccccc3)nc2-c2ccc(F)cc2)N1 (stereo not given)	n	n	n	n	n	n	x
CCOc1ncccc1C(=O)Nc1nnc(C)s1	n	n	n	n	n	n	x
O=C(CNC(=O)c1ccccc1F)NC1=NCCS1	n	n	n	n	n	n	x
COc1ccccc1CNCc1ccc(OC)c(OC)c1OC	n	n	n	n	n	n	x
COC(C(=O)Nc1ccc(F)cc1)c1ccccc1 (stereo not given)	n	n	16µM	n	n	n	n
O=C(Cn1c(NCCO)nc2ccccc21)NCCc1ccc(F)cc1	n	n	u	n	n	n	n
